According to PubChem BioAssay:
Activity calls are given as the source filed them.

Columns and labels:
Albumin (Bos taurus) = Albumin (Bos taurus) (UniProt P02769); assay: compounds binding labelled BSA control protein – biochemical, small-molecule microarray, Alexa647 label, 635/667 nm fluorescence, artefact control for SMM control protein annotation, profiling panel (AID 1118); conditions: BSA-A647 binding, fluorescence 635 nm, higher = more signal;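 also: score merges 667 nm emission intensity and signal-to-noise per printed compound spot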
Sequence of Albumin (Bos taurus) (P02769 whole entry, looked up): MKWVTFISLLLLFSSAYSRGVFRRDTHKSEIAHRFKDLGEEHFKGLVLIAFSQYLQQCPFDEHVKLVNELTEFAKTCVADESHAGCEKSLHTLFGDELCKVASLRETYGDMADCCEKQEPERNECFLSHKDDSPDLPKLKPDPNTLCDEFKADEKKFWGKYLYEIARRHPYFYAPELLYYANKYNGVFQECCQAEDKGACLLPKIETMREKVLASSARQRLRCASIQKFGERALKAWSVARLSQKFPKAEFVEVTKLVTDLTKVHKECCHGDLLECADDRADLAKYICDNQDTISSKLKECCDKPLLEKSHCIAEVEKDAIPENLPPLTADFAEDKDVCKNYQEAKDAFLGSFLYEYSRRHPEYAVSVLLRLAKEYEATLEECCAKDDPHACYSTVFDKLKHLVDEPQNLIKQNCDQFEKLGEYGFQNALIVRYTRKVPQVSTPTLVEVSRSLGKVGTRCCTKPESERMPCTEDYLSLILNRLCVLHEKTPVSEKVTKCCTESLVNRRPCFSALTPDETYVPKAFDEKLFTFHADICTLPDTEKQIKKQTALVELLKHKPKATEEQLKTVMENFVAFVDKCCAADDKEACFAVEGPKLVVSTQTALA

[1] = probe aXIP binding to arrayed compounds – biochemical, NeuroSMM set, 635/667 nm fluorescence, primary screen (AID 1119); conditions: small-molecule microarray, higher = more signal, called active from +8 up or from −8 down;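 also: probe is the protein aXip251-270 applied at 1 µg/mL to compound-printed slides; binding of probe to printed compounds measured as 667 nm fluorescence plus signal to noise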
[2] = probe aNOTCH3 binding on compound microarray – biochemical, small-molecule microarray, 635/667 nm fluorescence, primary screen (AID 1120); conditions: higher = more signal;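 also: probe is a biotin-tagged antibody raised against NOTCH3 rather than NOTCH3 protein; score merges spot fluorescence near 667 nm with spot signal to noise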
[3] = probe aNOTCH2 binding on compound microarray – biochemical, small-molecule microarray, 635/667 nm fluorescence, primary screen (AID 1121); conditions: higher = more signal;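 also: score merges feature fluorescence read at 667 nm with its signal to noise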
[4] = target: Carbonic anhydrase 2 (Homo sapiens) (UniProt P00918); assay: compounds binding carbonic anhydrase 2 – biochemical, small-molecule microarray, Alexa647-labelled CAII, profiling panel (AID 1122); conditions: CAII-A647 binding fluorescence, higher = more signal
[5] = COS7 lysate on small-molecule microarray, probe aHis, 635 nm (AID 1123); conditions: COS7 cell lysate, fluorescence, higher = more signal;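 also: z-score combines 667nm fluorescence intensity with signal-to-noise per printed compound spot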
[6] = probe aLAP1 signal on lysate-treated microarray – cell lysate, small-molecule microarray, COS7 lysate, primary screen (AID 1124); conditions: probe aLAP1, fluorescence, higher = more signal;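 also: lysate comes from COS7 cells expressing LAP1 and is applied at 0.3 µg/mL; score merges spot fluorescence near 667 nm with signal-to-noise over triplicate slides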
Sam68 (KHDRBS1) = assay: compounds binding KHDRBS1 protein – biochemical, small-molecule microarray, 635 nm fluorescence, primary screen (AID 1125); conditions: higher = more signal;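 also: score merges 667 nm channel intensity with signal to noise over triplicate slides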
[7] = system: Chordin-like protein 2 (CHRDL2); assay: compounds binding chordin-like 2 – biochemical, small-molecule microarray, 635 nm fluorescence, primary screen (AID 1126); conditions: fluorescence 635 nm, higher = more signal;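 also: printed compound slides probed with Chrdl2 protein at 4 µg/mL for 1 h at 4 C; score merges 667 nm emission intensity with signal to noise over three replicate slides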
[8] = target: Concanavalin-A (Canavalia ensiformis) (UniProt P02866); assay: compounds binding concanavalin A lectin – biochemical, small-molecule microarray, Alexa647 label, 635 nm, artefact control for SMM control protein annotation, primary screen (AID 1127); conditions: ConA-A647 binding fluorescence, higher = more signal;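 also: z combines 667 nm emission intensity with signal-to-noise across three replicate slides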
Sequence of Concanavalin-A (Canavalia ensiformis) (P02866 whole entry, looked up): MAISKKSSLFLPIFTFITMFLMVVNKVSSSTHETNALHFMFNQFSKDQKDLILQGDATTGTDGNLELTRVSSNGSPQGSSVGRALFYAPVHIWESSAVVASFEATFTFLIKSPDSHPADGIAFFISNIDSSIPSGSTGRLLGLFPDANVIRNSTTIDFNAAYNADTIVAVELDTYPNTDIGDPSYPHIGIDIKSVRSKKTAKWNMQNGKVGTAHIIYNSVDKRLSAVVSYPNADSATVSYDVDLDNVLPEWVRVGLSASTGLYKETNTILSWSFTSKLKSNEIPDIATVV

[9] = compounds binding Alexa647 anti-His antibody – biochemical, small-molecule microarray, 635 nm fluorescence, artefact control for SMM control protein annotation, primary screen (AID 1128); conditions: higher = more signal;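 also: score merges feature fluorescence with signal-to-noise for each printed compound spot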
[10] = system: Human papillomavirus type 1a E7 protein (residues 1-88); assay: HPV1a E7 small-molecule binders, primary screen, biochemical, small-molecule microarray, residues 1-88, 635 nm (AID 1129); conditions: small-molecule microarray binding, fluorescence 635 nm; higher = more signal
[11] = target: Focal adhesion kinase 1 (Homo sapiens) (UniProt Q05397); assay: PTK2 protein binding on printed compound slides – biochemical, small-molecule microarray, 635/667 nm fluorescence, BSA, DTT, primary screen (AID 1130); conditions: 635 nm fluorescence, higher = more signal;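 also: composite of spot emission at 667 nm and signal to noise over triplicate slides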
Sequence of Focal adhesion kinase 1 (Homo sapiens) (Q05397 whole entry, looked up): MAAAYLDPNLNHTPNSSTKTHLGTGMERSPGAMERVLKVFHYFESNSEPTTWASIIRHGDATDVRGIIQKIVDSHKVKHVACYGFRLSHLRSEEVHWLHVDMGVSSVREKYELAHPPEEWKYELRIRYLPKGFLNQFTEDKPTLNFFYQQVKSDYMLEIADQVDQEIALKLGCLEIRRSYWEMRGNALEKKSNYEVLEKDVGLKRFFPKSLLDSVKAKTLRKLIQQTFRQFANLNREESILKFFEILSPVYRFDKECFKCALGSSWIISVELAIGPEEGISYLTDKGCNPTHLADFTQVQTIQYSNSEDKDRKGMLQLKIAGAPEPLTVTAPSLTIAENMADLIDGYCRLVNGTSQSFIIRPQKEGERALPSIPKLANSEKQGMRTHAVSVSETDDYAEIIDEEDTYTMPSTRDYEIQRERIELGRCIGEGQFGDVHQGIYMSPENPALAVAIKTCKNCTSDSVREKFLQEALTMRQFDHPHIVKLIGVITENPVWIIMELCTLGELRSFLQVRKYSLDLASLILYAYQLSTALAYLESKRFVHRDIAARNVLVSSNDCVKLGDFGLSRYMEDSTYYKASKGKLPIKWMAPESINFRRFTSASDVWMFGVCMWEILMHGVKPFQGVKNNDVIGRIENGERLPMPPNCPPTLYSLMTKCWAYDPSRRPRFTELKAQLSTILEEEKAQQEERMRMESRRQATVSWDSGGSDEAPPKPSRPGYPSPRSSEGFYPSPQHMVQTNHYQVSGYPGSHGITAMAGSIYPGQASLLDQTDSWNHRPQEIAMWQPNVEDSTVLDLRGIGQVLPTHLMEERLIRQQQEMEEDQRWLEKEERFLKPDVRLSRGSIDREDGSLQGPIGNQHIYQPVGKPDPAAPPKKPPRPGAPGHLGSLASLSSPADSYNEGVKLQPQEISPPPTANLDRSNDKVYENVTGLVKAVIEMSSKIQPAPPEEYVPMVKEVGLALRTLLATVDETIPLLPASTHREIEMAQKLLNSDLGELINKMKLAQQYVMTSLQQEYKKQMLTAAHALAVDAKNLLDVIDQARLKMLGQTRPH

[12] = system: Fibrinogen (Alexa647-labelled); assay: Alexa647-fibrinogen binding to printed small molecules – biochemical, small-molecule microarray, 635/667 nm fluorescence, artefact control for SMM control-protein annotation, profiling panel (AID 1131); conditions: fibrinogen-A647 binding fluorescence, higher = more signal;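 also: z-score merges 667 nm fluorescence with per-spot signal-to-noise over triplicate slides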
[13] = target: Follistatin (Homo sapiens) (UniProt P19883); assay: FST protein binding to printed compounds – biochemical, small-molecule microarray, 635/667 nm fluorescence, primary screen (AID 1132); conditions: 635 nm fluorescence, higher = more signal
Sequence of Follistatin (Homo sapiens) (P19883 whole entry, looked up): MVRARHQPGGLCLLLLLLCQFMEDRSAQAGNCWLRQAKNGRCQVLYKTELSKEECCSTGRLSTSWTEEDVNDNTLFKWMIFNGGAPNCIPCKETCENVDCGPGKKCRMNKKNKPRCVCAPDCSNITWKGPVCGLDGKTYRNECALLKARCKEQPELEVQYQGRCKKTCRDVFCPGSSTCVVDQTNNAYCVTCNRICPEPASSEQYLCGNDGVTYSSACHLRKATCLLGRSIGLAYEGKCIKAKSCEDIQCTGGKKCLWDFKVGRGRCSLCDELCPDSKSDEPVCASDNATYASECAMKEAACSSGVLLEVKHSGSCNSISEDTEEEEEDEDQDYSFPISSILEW

[14] = target: Fibroblast growth factor 2 (Homo sapiens) (UniProt P09038); assay: basic fibroblast growth factor binding to printed compounds – biochemical, small-molecule microarray, 635/667 nm fluorescence, primary screen (AID 1133); conditions: FGF2, fluorescence 635/667, higher = more signal
Sequence of Fibroblast growth factor 2 (Homo sapiens) (P09038 whole entry, looked up): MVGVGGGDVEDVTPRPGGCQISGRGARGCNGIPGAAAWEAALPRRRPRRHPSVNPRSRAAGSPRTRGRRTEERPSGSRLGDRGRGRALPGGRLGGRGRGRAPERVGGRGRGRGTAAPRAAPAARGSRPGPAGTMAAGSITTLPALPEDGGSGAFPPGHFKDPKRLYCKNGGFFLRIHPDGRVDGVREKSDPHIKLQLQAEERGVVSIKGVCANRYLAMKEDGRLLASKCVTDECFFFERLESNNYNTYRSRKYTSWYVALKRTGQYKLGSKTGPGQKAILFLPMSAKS

[15] = JC-1 mitochondrial potential readout, lung cancer cells – cell-based, A549, JC-1 fluorescence, basal, 24 h, 100 nL, profiling panel (AID 1138); conditions: higher = more signal;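 also: A549 lung adenocarcinoma cells under basal conditions with no added stimulus; test concentration not given here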
Lefty1 = Lefty1 protein binding to printed compounds – biochemical, small-molecule microarray, 635/667 nm fluorescence, primary screen (AID 1139); conditions: fluorescence 635/667, higher = more signal
[16] = system: wheat germ agglutinin (Triticum aestivum), Alexa647-labelled; assay: Alexa647-WGA lectin binding to printed small molecules – biochemical, small-molecule microarray, 635/667 nm fluorescence, artefact control for SMM control-protein annotation, profiling panel (AID 1140); conditions: WGA-A647 binding, 635 nm fluorescence, higher = more signal;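 also: score merges 667 nm feature emission with signal to noise over triplicate slides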
[17] = target: Luciferin 4-monooxygenase (Photinus pyralis) (UniProt P08659); assay: inhibition of purified Photinus pyralis luciferase – biochemical, luminescence, purified enzyme, 2006 set, primary screen (AID 1141); conditions: purified firefly luciferase, SteadyGlo luminescence, 30 min; higher = more signal, called active from +8 up or from −8 down;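 also: cell-free assay with purified firefly luciferase at 100 ng per well in PBS; test concentration not given here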
Sequence of Luciferin 4-monooxygenase (Photinus pyralis) (P08659 whole entry, looked up): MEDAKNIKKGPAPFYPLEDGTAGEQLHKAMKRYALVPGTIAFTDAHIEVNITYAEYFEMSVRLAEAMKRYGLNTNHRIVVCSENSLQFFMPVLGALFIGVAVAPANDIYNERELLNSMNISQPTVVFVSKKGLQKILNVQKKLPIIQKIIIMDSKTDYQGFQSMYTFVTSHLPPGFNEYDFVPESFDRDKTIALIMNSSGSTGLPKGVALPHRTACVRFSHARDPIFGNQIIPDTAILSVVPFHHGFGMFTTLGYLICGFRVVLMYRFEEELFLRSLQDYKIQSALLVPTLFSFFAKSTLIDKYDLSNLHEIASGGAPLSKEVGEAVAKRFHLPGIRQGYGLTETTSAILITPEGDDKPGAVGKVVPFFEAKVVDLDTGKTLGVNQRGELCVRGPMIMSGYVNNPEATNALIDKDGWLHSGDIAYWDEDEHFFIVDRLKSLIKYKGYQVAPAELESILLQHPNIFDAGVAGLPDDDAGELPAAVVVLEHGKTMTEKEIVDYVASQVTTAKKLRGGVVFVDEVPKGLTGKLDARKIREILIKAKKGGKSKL

Compound | composite z-score (Albumin (Bos taurus)) | composite Z-score [1] | composite z-score [2] | composite z-score [3] | composite z-score [4] | composite z-score [5] | composite z-score [6] | composite z-score (Sam68 (KHDRBS1)) | composite z-score [7] | composite z-score [8] | composite z-score [9] | composite z-score [10] | composite z-score [11] | composite z-score [12] | composite z-score [13] | composite z-score [14] | z-score [15] | composite z-score (Lefty1) | composite z-score [16] | z-score [17]
CC(=O)OC[C@H]1O[C@@H](ON=C2[C@H]3CCn4c(=O)n(-c5ccccc5)c(=O)n4[C@H]3[C@H](O)[C@@H]3O[C@H]23)[C@H](OC(C)=O)[C@@H](OC(C)=O)[C@@H]1OC(C)=O | 0.0931 | 0.0029 (inactive) | 0.086 | -0.186 | 0.541 | 1.09 | 0.0273 | 1.07 | 0.544 | 0.339 | 1.66 | 0.894 | -0.144 | 0.8 | 0.419 | 0.431 | 0.188 | 0.413 | 0.169 | 0.939 (inactive)
CC(CCC(=O)OC[C@H]1O[C@H](C#Cc2ccccc2)C=C[C@@H]1Oc1ccc(C)cc1)=NOC(C)CN1CCCCc2nc(C)c(C)cc21 (stereo not given in full) | 0.473 | 1.48 (inactive) | -0.0377 | 0.161 | 0.346 | 0.938 | 0.214 | 0.313 | -0.168 | -0.207 | -0.578 | 0.203 | 0.603 | -0.626 | -0.463 | -0.426 | 0.856 | -0.034 | 0.222 | 1.08 (inactive)
CCc1cc2c(nc1CC)CCN(CCC(C)=NOC[C@@H](C)[C@H](OCc1ccccc1)C(C)C)C2 | 0.742 | 0.551 (inactive) | -0.443 | -0.135 | -0.25 | -0.171 | -0.383 | -0.16 | -1.05 | -1.12 | 2.64 | -0.684 | -0.846 | -1.69 | -0.862 | -1.39 | 0.874 | -0.465 | -0.323 | -1.77 (inactive)
C#CCCCON=C1C[C@@H](O)[C@@H](O)[C@@H]2[C@@H]3C(=O)N([C@@H](C)c4ccccc4)C(=O)[C@@H]3CC[C@@H]12 | 0.356 | -0.51 (inactive) | 0.114 | -0.165 | 0.717 | 0.0072 | 0.0247 | -0.105 | -0.13 | 0.123 | -0.559 | -0.82 | -0.0567 | -0.181 | -0.326 | -0.141 | -0.683 | -0.32 | 0.0859 | 0.993 (inactive)
C=CC[C@@H]1C=CC(ON=C(C)C)[C@@H](CO)O1 (stereo not given in full) | -0.282 | 0.112 (inactive) | -0.0288 | -0.19 | -0.341 | -0.301 | -0.178 | -1.11 | -0.213 | -0.0875 | 3.16 | -0.901 | 0.0886 | -0.445 | -0.356 | -0.458 | 0.178 | -0.0561 | -0.0488 | -0.0424 (inactive)
CC(=O)OC[C@H]1O[C@H](CC=NOC(C)CN2CCCc3nc(C)c(C)cc32)C=C[C@@H]1OC(C)=O (stereo not given in full) | -0.0846 | 1.01 (inactive) | 0.0591 | 0.0032 | 0.0124 | 0.0855 | 0.53 | 1.2 | 1.15 | -0.152 | 1.42 | 0.507 | 0.246 | 0.145 | 0.803 | 0.684 | -0.221 | 0.947 | -0.0862 | 0.767 (inactive)
CO[C@@H]1[C@H](O)CO[C@H]1C=Cc1ccccc1 | 0.24 | -0.173 (inactive) | -0.127 | -0.0956 | 0.405 | 0.402 | 0.388 | 0.243 | 0.144 | 0.17 | 0.286 | 0.219 | 0.0086 | 0.543 | 0.251 | 0.273 | -0.75 | 0.28 | -0.07 | -0.339 (inactive)
CC(=O)OC[C@H]1O[C@@H](ON=C(C)CCC(=O)OC[C@H]2O[C@H](C#Cc3ccccc3)C=C[C@@H]2Oc2ccc(C)cc2)[C@H](OC(C)=O)[C@@H](OC(C)=O)[C@@H]1OC(C)=O | 0.635 | -0.0164 (inactive) | 0.0493 | -0.0714 | 0.273 | 0.989 | 0.0582 | 1.3 | 0.549 | 0.943 | 0.48 | 0.843 | 0.108 | 0.705 | 0.753 | 1.26 | 1.08 | 0.648 | 0.307 | -0.305 (inactive)
CO[C@H]1COC(=O)CC=C[C@H](C)[C@H](OC)COC(=O)[C@@H](C)NC(=O)CC=C[C@@H]1C | -0.487 | -0.347 (inactive) | -0.0319 | -0.164 | -0.54 | 1.95 | -0.0788 | -0.445 | 1.49 | -0.898 | 0.491 | -1.08 | 0.764 | -2.18 | 1.23 | 1.47 | -0.838 | 1.52 | -0.206 | 1.14 (inactive)
COc1ccc(O[C@H]2C=C[C@@H](C#Cc3ccccc3)O[C@@H]2CO)cc1 | 0.271 | 0.446 (inactive) | -0.0932 | 0.113 | 0.314 | 0.962 | 0.0803 | -0.006 | 0.176 | 0.869 | -0.0687 | 0.071 | 0.0306 | 0.744 | 0.365 | 0.0738 | 0.511 | 0.71 | 0.48 | -1.67 (inactive)
COC(=O)CC=C1c2ccccc2[C@H](OC)[C@H]1C | -0.8 | 0.272 (inactive) | 0.0026 | -0.0614 | -0.36 | -0.316 | -0.441 | -0.742 | 0.523 | -0.334 | -0.706 | -0.352 | -0.102 | -0.479 | -0.0211 | 0.621 | -0.612 | 0.338 | -0.488 | 0.469 (inactive)
